# An excerpt weighted towards active compounds, which were near 21% of everything screened.
# CHX counter: counter-screen hit for Shiga toxin inhibitors, cycloheximide. cell reporter, cycloheximide protein synthesis inhibition counterscreen. max response, %. 12% of 300,000 active. AID 2314; in the data active = max response mostly above about 13%, no sharp cut-off; inactive = mostly below about 14%; also: read at 38.3 µM for the half of the compounds with a filed dose; 0% is about no effect
# Shiga inhibitor: Shiga toxin inhibition | Vero cells, Shiga toxin protein synthesis inhibition reporter | inhibition, % at 38.7 µM | 9.2% of 290,000 active; in the data active = inhibition mostly above about 28%, no sharp cut-off; inactive = mostly below about 43%; also: 0% is about no effect
# Pf growth 48h: inhibits P. falciparum growth in the first generation, 48 h; AID 504832; 5.9% of 310,000 active; Potency, µM (titrated, usually from 28.7 µM), for inactives: at the top dose activity change, negative = inhibition, hits mostly inhibitors; P. falciparum luciferase growth in erythrocytes, 48 h; also: potency is read from the fitted curve at half-maximal effect; % is scaled to controls: 0 for no effect and ±100 for the full control effect
#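 Luciferase-expressing P. falciparum in infected erythrocytes (2% hematocrit, 0.1% parasitemia final) in RPMI 1640/0.5% Albumax were exposed to compound for 48 hours at 37 C, 5% CO2; growth read as luminescence.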
# NS1 function inh: blocks influenza NS1 protein function; Potency, µM (titrated, usually from 46.1 µM), without a hit: at the highest dose activity, positive = more growth; 0.4% of 270,000 active; AID 2326; calls by dose curve; also: potency is read from the fitted curve at half-maximal effect; actives are rising curves; nearly all actives have a fitted effect of over 50% in size
#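 In this qHTS, NS1 from influenza A is expressed in budding yeast, where it slows growth. Cells are switched from glucose to 2% galactose medium (pH 6.0, -URA), treated with compound, and growth recovery is read at OD600.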
# Pf growth 96h: inhibits malaria parasite growth, 96 h; 6.9% of 320,000 active; AID 504834; Potency, µM (series often up to 28.7 µM), for inactives: at the top dose activity change, negative = inhibition, usual class: inhibitors; P. falciparum luciferase reporter growth, 96 h; also: potency is read from the fitted curve at half-maximal effect; % is scaled to controls: 0 for no effect and ±100 for the full control effect
#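 Compounds incubated with erythrocytes infected by luciferase-expressing P. falciparum (2% hematocrit, 0.05% parasitemia final) for 96 hours, 37 C in 5% CO2. Growth inhibition scored as decreased luciferase luminescence.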
# Numbers without * were called inactive; i = inactive; ? = inconclusive; . = no result given; [ ] = remark or other dose. Unless noted, calls follow the shape of the dose curve; as a rule, active = well fitted inhibition curve with a large enough effect; inconclusive = small, poorly fitted or top-dose-only effect, or another doubt; inactive = no such curve, though single readings can be large or run the other way.
SMILES,CHX counter,Shiga inhibitor,Pf growth 48h,NS1 function inh,Pf growth 96h
CC(=O)c1cccc(NC(=O)c2c(C)nn(-c3ccccc3)c2Cl)c1,8.7,15.9,-10.4%,-10.4%,?
CCCNC(=O)c1c(C)cc(=O)oc1C,-2.7,-6.9,33.1%,12.8%,6.57µM*
COc1ccccc1N1CCN(C(=O)c2c(C)cc(=O)oc2C)CC1,4.0,23.1,7.1%,-22.5%,.
O=C(NC(Cc1ccccc1)C(=O)O)C1CCN(S(=O)(=O)c2cccc(C(F)(F)F)c2)CC1 (stereo not drawn),7.7,4.9,9.8%,9.4%,-6.5%
c1csc(-c2ccc3ccccc3n2)c1,33.4*,89.6,116.8%,-13.4%,-1.8%[5.75 µM]
COc1ccc(-c2cn3cccc(C)c3n2)cc1Br,76.0*,150.3*,287.0%,-16.8%,-33.3%
CCOc1ccccc1NC(=O)CSc1nc2c(c(=O)n(C)c(=O)n2C)n1C,-12.6,-8.1,-3.6%,-4.6%,18.0%
COc1ccc(CN(C(=O)c2snc(C(N)=O)c2N)C(C(=O)NC2CCCC2)c2cc(OC)ccc2OC)cc1 (stereo not drawn),6.9,-3.5,10.4µM*,15.7%,2.08µM*
CCOC(=O)[C@H]1[C@H]2COc3cc(OC)ccc3[C@@H]2N2C(=O)N(c3cccc(Cl)c3)C(=O)[C@@]12C,-2.9,-3.1,?,-2.2%,?
COc1ccc2c(c1)Cc1sc(NC(=O)c3ccccc3)nc1-2,48.3*,145.5*,.,-1.6%,2.94µM*
CC1(OC(=O)C2CCCC2)C(=O)C=C2C=C(c3ccsc3)N(Cc3ccco3)C=C2C1=O (stereo not drawn),-0.4,28.9,11.7µM*,3.2%,13.1µM*
COc1cc(-c2cc(C(=O)Nc3ccncc3)c3ccccc3n2)cc(OC)c1OC,.,.,8.28µM*,.,4.15µM*
Cc1ccc(C(=O)Nc2cccc(-c3cn4ccccc4n3)c2)cc1,41.3*,81.3*,45.9%,-10.7%,13.1µM*
CCN(CC)C(=O)CC(c1ccc(OC)cc1)c1c(O)cc(OC)cc1OC (stereo not drawn),-9.2,16.3,?,5.1%,-14.6%
COc1ccc2c3c(c(=O)oc2c1)C1O[C@](CCCCN2C(=O)c4ccccc4C2=O)(Cc2cc(OC)c(OC)cc21)O3,-1.9,i,1.51µM*,?,40.6%[5.75 µM]
C=CCNC(=O)c1cn(CC)c2cc(N3CCN(C(=O)c4ccco4)CC3)c(F)cc2c1=O,-3.0,-6.8,7.38µM*,-11.6%,?
COCc1ccc([C@@H]2C[C@H]3CN(Cc4cccc(Cl)c4)C(=O)[C@]34CCCN24)o1,-1.8,-2.1,?,5.0%,30.1%
COc1cccc(CNC(=O)Cn2ncc3c(=O)oc4ccccc4c32)c1,-3.4,-19.7,14.3%,-0.5%,11.1%
Cc1nn(C)c(C)c1CCC(=O)NC1CC(C)(C)Cc2c1cnn2-c1ccccc1 (stereo not drawn),0.8,-8.8,12.8%,0.8%,?
CC(=C/c1ccc(C(C)C)cc1)/C=N/NC(=O)Cn1nc(C)cc1C,18.0*,65.3,-9.6%,8.6%,2.1%
Cc1cccc(NC(=O)CCNC(=O)c2ccccc2)c1,-1.4,-5.7,-11.8%,2.5%,15.1%
CCOC(=O)c1cc(-c2ccccc2)n(CCC(=O)N2CCN(c3ccccc3OC)CC2)c1C,-5.2,-4.0,9.28µM*,-11.8%,?
Oc1c(Cl)cc(Cl)cc1CNc1ccc(Br)cn1,31.9*,72.8*,.,2.4%,39.5%
CN(CC(=O)Nc1ccc(N2CCOCC2)cc1)C(=O)Cc1ccccc1,.,.,-25.2%,.,-24.2%
Cc1ccc(N(O)C(=O)OCCNC(=O)Nc2ccccc2)cc1,-2.3,-0.6,15.8%,-1.2%,153.7%
SMILES,CHX counter,Shiga inhibitor,Pf growth 48h,NS1 function inh,Pf growth 96h
Cc1cc(C)cc(NC(=O)C2CCCN(c3nc(C)cc(C)n3)C2)c1 (stereo not drawn),4.2,-12.4,.,-11.0%,.
O=C(NCCOc1ccccc1)C1CCC(=O)N(C2CCCCCC2)C1 (stereo not drawn),14.2,20.6,?,-12.4%,?
Cc1ccc(/C=N/NC(=O)c2ccccc2OCc2ccc(F)cc2)o1,3.7,25.0,?,-1.7%,?
C=CCc1ccccc1OCC(O)Cn1ccnc1C (stereo not drawn),-2.1,22.1,-6.2%,1.0%,1.47µM*
CC(CN1CCN(Cc2ccccc2)CC1)OC(=O)c1ccco1 (stereo not drawn),4.6,13.1,-1.4%,-33.3%,41.3%
COC(=O)C1C(=O)C2=C(CC1C)NC(C)=C(C(=O)OC(C)C)C2c1ccc(OC)c(O)c1 (stereo not drawn),-3.0,-9.6,?,3.0%,.
CCC(NC(=O)c1[nH]c(C)c(C(C)=O)c1C)c1ccc(Br)cc1 (stereo not drawn),-1.8,9.8,9.28µM*,-21.5%,?
